Source: PubChem BioAssay
TSHR ag: qHTS Assay for Agonists of the Thyroid Stimulating Hormone Receptor. Thyrotropin receptor (Homo sapiens), P16473. 73,000 compounds, 0.48% hits. Potency, µM (highest dose often 57.1 µM), for inactives: at the highest dose activation, most hits filed as activators. HEK293-CNG-TSHR cells (CNG channel as cAMP sensor), membrane potential dye, cAMP; active = well fitted activation curve with a large enough effect in the main read-out, with a control signal flat, not every such curve was filed as active; inconclusive = small, poorly fitted or top-dose-only effect, or a change in a side signal; inactive = no such curve, though single readings can be large or run the other way; % of control where 0% means no effect;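 also: the control signal comes from parental cells without the receptor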
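HEK 293 cells stably expressing TSHR and a cAMP-gated CNG channel; parental CNG-only cells as counterscreen. Cells preloaded 60 min with membrane potential dye plus 100 uM RO 20-1724, then compound 30 min; fluorescence read at 590 nm.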
PK Bst: Pyruvate Kinase. purified pyruvate kinase, luminescence ATP production; ribose 5-phosphate activator present at AC10. Potency, µM. 51,000 compounds, 1.2% hits; in the data active = potency below about 11 µM; inconclusive = mostly about 12 µM to 25 µM;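 the screen sought inhibitors and activators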;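 also: scaled between full activation by ribose 5 phosphate and full inhibition by luteolin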
Luciferase inh: qHTS Assay for Inhibitors of Firefly Luciferase | purified firefly luciferase, luminescence, 8 min | Potency, µM (series often up to 57.1 µM), for inactives: at the top dose activity change, negative = inhibition, usual class: inhibitors | 72,000 compounds, 2.2% hits | Luciferin 4-monooxygenase (Photinus pyralis), P08659; also: % is scaled to controls: 0 for no effect and ±100 for the full control effect; nearly all actives have a fitted effect of over 40% in size
Target sequence (P08659 whole entry, looked up): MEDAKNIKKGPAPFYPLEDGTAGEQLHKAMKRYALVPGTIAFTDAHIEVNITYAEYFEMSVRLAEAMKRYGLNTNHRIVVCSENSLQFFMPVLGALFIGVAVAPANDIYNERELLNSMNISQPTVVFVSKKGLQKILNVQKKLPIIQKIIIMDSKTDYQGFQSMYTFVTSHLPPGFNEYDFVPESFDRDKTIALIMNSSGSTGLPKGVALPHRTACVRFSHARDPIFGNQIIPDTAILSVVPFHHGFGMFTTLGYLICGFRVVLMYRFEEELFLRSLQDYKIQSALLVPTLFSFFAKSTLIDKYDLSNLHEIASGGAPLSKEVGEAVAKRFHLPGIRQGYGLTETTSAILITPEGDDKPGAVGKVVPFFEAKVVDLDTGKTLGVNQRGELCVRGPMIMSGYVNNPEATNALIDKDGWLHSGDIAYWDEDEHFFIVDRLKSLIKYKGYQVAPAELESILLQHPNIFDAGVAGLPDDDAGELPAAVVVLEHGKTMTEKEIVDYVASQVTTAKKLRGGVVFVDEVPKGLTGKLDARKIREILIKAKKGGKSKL
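Substrate buffer containing 10 uM ATP (pH 7.2 imidazole, Mg2+, KCl, detergent, BSA) is dispensed, compound pinned in, then luciferase/luciferin detector mix added. After 8 min at ambient temperature, light output is measured.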
HEK293 cAMP ctrl: qHTS Assay for Agonists of the Thyroid Stimulating Hormone Receptor: Activators of Intracellular cAMP Concentrations in Parental HEK 293 | 73,000 compounds, 2.5% hits | AID 938, 2007 | parental HEK293 CNG cAMP sensor, membrane potential fluorescence | Potency, µM (titrated, usually from 57.1 µM), for the others: at the top dose activation, hits mostly activators; also: % of control where 0% means no effect; nearly all actives have a fitted effect of over 55% in size
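Counterscreen for endogenous-receptor signalling: CNG-channel HEK 293 cells report cAMP rise by membrane depolarization. After 60 min dye equilibration with 100 uM RO 20-1724, compounds incubated 30 min before bottom-read fluorescence at 590 nm.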
Active calls of the source: *; i = inactive; ? = inconclusive; nt = not tested or not shown; [ ] = another dose, or the depositor's remark. The list is not random: actives were taken first. Their share in the collection is about 5.2%. Unless noted, calls follow the shape of the dose curve; as a rule, active = well fitted curve in the direction sought with a large enough effect; inconclusive = small, poorly fitted or top-dose-only effect, or another doubt; inactive = no such curve, though single readings can be large; an effect the other way counts as inactive or inconclusive. Potency is read from the fitted curve at half-maximal effect.

SMILES	TSHR ag	PK Bst	Luciferase inh	HEK293 cAMP ctrl
N#Cc1nc(-c2ccc(OCc3ccc(Cl)cc3)cc2)oc1NCc1cccnc1	1%	2.7*	-2%	7%
c1ccc(Cn2nnnc2C(c2cccs2)N2CCc3ccccc3C2)cc1 (stereo unspecified)	?	>57	5%	10µM*
CN(C)c1ccc(-c2cncnc2N(C)Cc2ccco2)cc1	nt	nt	0%[2.29 µM]	-3%
CC1CCc2nc(NC(=O)c3ccco3)sc2C1 (stereo unspecified)	-3%	1.2*	2µM*	-1%
CCCCn1c(SCc2nnc(-c3ccccc3)o2)nc2c1c(=O)n(C)c(=O)n2C	?	>57	3%	25µM*
Cc1noc(C)c1CSc1nc2[nH]ncc2c(=O)n1-c1ccccc1	nt	>57	-2%	14%
COc1ccc(-n2c(Cn3c(=O)sc4ccccc43)nnc2SC)cc1	10%	nt	-4%	17%
C=CCn1c(=O)c(C(=O)NCCNCC)c(O)c2ccccc21	?	>57	1%	13µM*
CSCCNC(=O)c1ccc(C(C)(C)C)cc1	14%	?	13µM*	3%
Cn1cc(C(=O)c2ccccc2)cc1-c1nc2ccccc2n1C	35%	>57	-1%	30%
Cc1onc(-c2c(F)cccc2Cl)c1C(=O)NC1=NCCS1	-4%	nt	nt	-12%
Cc1cccc(OCCn2c(NC(=O)c3ccco3)nc3ccccc32)c1	?	>57	-9%	32µM*
CC1(C)Cc2c(sc3nc(-c4cccs4)n(N)c(=O)c23)CO1	nt	i	13µM*	28%
O=C(NCc1nc2ccccc2[nH]1)c1ccc(Cl)c(S(=O)(=O)N2CCCC2)c1	1%	>57	-3%	3%
O=C(CN1CCCCCC1)OCCN=C1NS(=O)(=O)c2ccccc21	4%	>57	-1%	-4%
N#Cc1nc(COc2cccc(Cl)c2)oc1N1CCCC1	?	nt	1%	13µM*
COc1ccc(-c2noc(-c3ccccc3C(=O)NCc3ccco3)n2)cc1OC	43%	>57	-8%	27%
O=C1c2ccccc2C(Cc2ccnc(F)c2)(Cc2ccnc(F)c2)c2ccccc21	?	nt	nt	0.25µM*
c1ccc2c(c1)Cn1nnnc1-2	2%	>57	2%	3%
O=C(Nc1cccnc1)c1ccc(Oc2ccccc2)cc1	22%	i	13µM*	18%
O=C(CN1C(=O)CCC1=O)Nc1nc(-c2nc3ccccc3s2)cs1	?	nt	13µM*	?
OCCN(CCO)c1ncnc2c1sc1nc(N3CCOCC3)c3c(c12)CCCC3	nt	>26	0%[25.5 µM]	nt
O=c1[nH]ncc2c3ccccc3n(Cc3ccc(F)cc3)c12	16µM*	nt	nt	5%
CCN(CC)c1ccc(C(NC(C)=O)NC(C)=O)cc1	nt	nt	1%	8%[11.4 µM]
CCc1ccc(NC(=O)c2cc(C)on2)cc1	-4%	i	7.9µM*	-4%
SMILES	TSHR ag	PK Bst	Luciferase inh	HEK293 cAMP ctrl
Nc1nc(NC(=O)c2ccco2)nn1-c1ccccc1	12%[11.4 µM]	nt	-5%	-4%[11.4 µM]
CC1(c2ccncc2)Nc2ccccc2-c2nc3ccccc3n21 (stereo unspecified)	25µM*	>57	-21%	6%
Cc1ccc(C(c2nnnn2CCc2ccccc2)N2CCSCC2)cc1 (stereo unspecified)	?	>57	2%	20µM*
Nc1ccc2oc(-c3ccccn3)nc2c1	-3%	nt	20µM*	-6%
O=C(Nc1ccc(F)cc1)c1cccc2c1C(=O)N(Cc1ccccn1)C2	?	11*	-3%	?
CCCc1cc(=O)oc2cc3occ(C)c3cc12	?	nt	-1%	?
CCOC(=O)CCCNC(=O)CCNC(=O)c1ccc(OC)cc1	1%	nt	2%	11%
CSc1nc2[nH]c3c(c2c2nnnn12)CCCC3	nt	0.78*	-3%[25.5 µM]	nt
COC(=O)c1nnn(-c2nonc2N)c1CN1CCc2ccccc21	-18%	>57	0%	-4%
O=C(Nc1cccc(-c2cn3ccccc3n2)c1)c1cnccn1	4%	nt	4µM*	6%
CCCCC(c1nnnn1CC1CCCO1)N1CCN(c2cccc(C)c2C)CC1 (stereo unspecified)	?	>57	1%	?
COc1ccccc1Nc1nc(C)cc(=O)[nH]1	5%	>57	0%	0%
O=C(CC(=O)c1ccccc1)Nc1ccc2c(c1)OCCO2	-1%[11.4 µM]	nt	20µM*	4%
CSC1=C(C#N)C2(CCCC2)C(C#N)=C(N)N1	-17%	>57	2%	3%
COc1ccc(C(=O)Nc2cc(OC)cc(OC)c2)cc1	3%	nt	4µM*	5%
COc1ccc2oc(-c3ccccc3)c(OC)c(=O)c2c1	?	nt	-6%[11.4 µM]	40µM*
CCc1cc(=O)oc2cc3oc(C)c(C)c3cc12	?	>57	-1%	25µM*
c1ccc(C(Cc2nc(-c3ccncc3)no2)c2ccccc2)cc1	?	>57	0%	16µM*
CCN(CC)CCNC(=O)c1ccccc1C(=O)c1ncc[nH]1	4%	nt	2%	8%
COC(=O)c1ccc(Nc2nc(C)cc(=O)[nH]2)cc1	?	>57	0%	13µM*
Cc1ccc(C(=O)/C=C/Nc2ccccn2)cc1	nt	0.75*	0.4µM*	nt
Nc1nnnn1/N=C/c1ccccc1OCc1ccc(Cl)cc1Cl	?	>57	0%	32µM*
CCOC(=O)c1ccccc1NC(=O)CN(c1cccc(OC)c1)S(C)(=O)=O	7%[11.4 µM]	nt	0%	20%[11.4 µM]
CCCCC(c1nnnn1C1CCCC1)N1CCN(C(=O)c2ccco2)CC1 (stereo unspecified)	?	>57	1%	?
CCOc1ccc2nc(NC(=O)c3ccoc3C)sc2c1	-5%[11.4 µM]	nt	1.6µM*	-10%[11.4 µM]
SMILES	TSHR ag	PK Bst	Luciferase inh	HEK293 cAMP ctrl
Cc1nn(C)c(C)c1S(=O)(=O)N1CCCC(C(=O)NC2CCCCCC2)C1 (stereo unspecified)	?	nt	2%	?
O=C(c1csnn1)N1CCC[C@@]2(CCN(c3ncccn3)C2)C1	2%	nt	2%[11.4 µM]	-1%
COC(=O)c1[nH]c2ccc(C)cc2c1NC(=O)CN1CCCc2ccccc21	1%	9.1*	1%	28%
c1ccc(Nc2ncnc3c2oc2ccccc23)cc1	?	5.4*	-10%	?
c1cncc(-c2ccc3ncnc(NC4CCNCC4)c3c2)c1	2%	nt	1%[2.29 µM]	-6%
Cc1cc(C)cc(NC(=O)CN(C)S(=O)(=O)c2cnc[nH]2)c1	-2%	>57	-2%	4%
Cn1c(=O)c(-c2ccccc2)nc2cnc(OCc3ccccc3)nc21	8%	nt	0%[11.4 µM]	17%
O=S(=O)(c1cccc2nsnc12)N1CCN(c2ncccn2)CC1	11%	>11	1%	6%
COc1cccc(NC(=O)c2ccccc2-c2nc(-c3ccccc3)no2)c1	?	>57	-4%	10µM*
